Inconclusive results are not listed. The source made the active and inactive calls. Calls follow the shape of the dose curve; as a rule, active = well fitted cell-killing curve with a large enough effect; inconclusive = small, poorly fitted or top-dose-only effect, or effect the other way; inactive = no such curve, though single readings can be large or run the other way.
Experiment: Quantitative High-Throughput drug screen in 47 multiple myeloma cell lines against the NCATS MIPE library collection: INA6_PLB cell viability assay (AID 1918965; also: nearly all actives have a fitted effect of over 55% in size)
Conditions: INA6 myeloma viability, CellTiter-Glo ATP luminescence, 48 h; series mostly up to 45.8 µM
Description: PI: Beverly A. Mock Ph.D.
Laboratory of Cancer Biology and Genetics,
Center for Cancer Research, National Cancer Institute,
National Institute of Health, Bethesda, Maryland
Drug resistance and disease progression are common in multiple myeloma (MM) patients, underscoring the need for new therapeutic combinations. […] We hypothesized that effective combinations would reduce MYC expression and enhance p16 activity. […] These preclinical data identify potentially useful drug combinations for evaluation in drug-resistant MM and reveal potential mechanisms of combined drug sensitivity.
Described herein is the primary MIPE qHTS used to cherrypick compounds. Validated compounds were then further tested for potential synergistic activiy.
[1] Peat TJ, Gaikwad SM, Dubois W, Gyabaah-Kessie N, Zhang S, Gorjifard S, Phyo Z, Andres M, Hughitt VK, Simpson RM, Miller MA, Girvin AT, Taylor A, Williams D, D'Antonio N, Zhang Y, Rajagopalan A, Flietner E, Wilson K, Zhang X, Shinn P, Klumpp-Thomas C, McKnight C, Itkin Z, Chen L, Kazandijian D, Zhang J, Michalowski AM, Simmons JK, Keats J, Thomas CJ, Mock BA. Drug combinations identified by high-throughput screening promote cell cycle transition and upregulate Smad pathways in myeloma. Cancer Lett. 2023 Aug 1;568:216284. doi: 10.1016/j.canlet.2023.216284. Epub 2023 Jun 24. PMID: 37356470; PMCID: PMC10408729.
SEQUENCE No. (e.g., 1, 2, 3, etc.); […] (e.g., Cells, Incubation, Reagent, etc.); VALUE and DESCRIPTION.
1; Cells; 5 uL; white, solid bottom 1536-well Greiner assay plate.
2; Compounds; 23 nL; Kalypsis pin tool (Wako USA) equipped with a 1536-well pin head to transfer to the assay plates.
3; Incubation; 48 hours; 37C incubation.
4; Reagent;5uL; CellTiter Glo (Promega).
5; Detector; 425V; Luminescence; Viewlux PerkinElmer.
NOTES (numbers refer to Sequence numbers above)
1. The cell-based screening methods employed in this study were like those previously published. Briefly, the corresponding myeloma cell lines were screened in 1,536-well plates with 500 cells, 5-uL per well for inhibition of cell viability (assessed by measuring ATP levels with CellTiterGlo).
2. NCATS MIPE 4.0 library of approved and investigational drugs were added using the Kalypsis pin tool. Wells treated with DMSO only for 100% viability and media only wells for 0% viability were used as controls.
3. The assay plates were covered and incubated for 48 hours in a 37C, 5% CO2 incubator with controlled humidity.
4. After 48 hours, CellTilter-GloTM luminescent substrate mix (Promega) reagent was added to the assay plate and plates we incubated for 5 min at room temperature.
5. Signal was measured as median relative luminescence units on a ViewLux (PerkinElmer) multiplate reader.
[1] Heske CM, Davis MI, Baumgart JT, Wilson K, Gormally MV, Chen L, Zhang X, Ceribelli M, Duveau DY, Guha R, Ferrer M, Arnaldez FI, Ji J, Tran HL, Zhang Y, Mendoza A, Helman LJ, Thomas CJ. Matrix Screen Identifies Synergistic Combination of PARP Inhibitors and Nicotinamide Phosphoribosyltransferase (NAMPT) Inhibitors in Ewing Sarcoma. Clin Cancer Res. 2017 Dec 1;23(23):7301-7311. doi: 10.1158/1078-0432.CCR-17-1121. Epub 2017 Sep 12. PMID: 28899971; PMCID: PMC6636827.
Potency is read from the fitted curve at half-maximal effect.

Compound | Potency
Cc1cccc(-c2[nH]c(C(C)(C)C)nc2-c2ccc3nccnc3c2)n1 | 7.43 µM (active)
COc1cccc2cc(-c3nc(C4CCC(C(=O)O)CC4)n4ncnc(N)c34)[nH]c12 (stereo not given) | 1.48 µM (active)
O=S(=O)(N=Cc1c(O)ccc2ccccc12)c1cccs1 | 2.64 µM (active)
CC[C@@H](C)[C@H](NC(=O)[C@H](CC1CCCCC1)NC(=O)c1ccno1)C(=O)N1CCC2(CCc3ccccc32)CC1 | inactive
O=c1ncn2nc(Sc3ccc(F)cc3F)ccc2c1-c1c(Cl)cccc1Cl | 4.18 µM (active)
CS(=O)(=O)Oc1ccc2c(NC(N)=O)c(C(=O)c3ccc(Cl)cc3Cl)oc2c1 | 5.26 µM (active)
CCOc1cc(N2CCC(O)CC2)ccc1Nc1ncc2c(n1)N(C)c1ccccc1C(=O)N2C | 2.64 µM (active)
CCCC(CCC)C(=O)O | inactive
CNC[C@H](O)c1cccc(O)c1 | inactive
Clc1ccc(Nc2nnc(Cc3ccncc3)c3ccccc23)cc1 | 16.6 µM (active)
Cc1cc(-c2ccc(CC(=O)Nc3ccc(-c4cccnc4)cc3)cc2)ccn1 | 13.2 µM (active)
Cc1cc(Nc2nc(N[C@@H](C)c3ncc(F)cn3)ncc2Cl)n[nH]1 | 5.26 µM (active)
COc1c(Cl)cc2c([nH]c3cnccc32)c1NC(=O)c1cccnc1C | 2.96 µM (active)
O=C(c1cc(Cc2n[nH]c(=O)c3ccccc23)ccc1F)N1CCN(C(=O)C2CC2)CC1 | 16.6 µM (active)
COc1ccccc1-c1cccc(-c2c(O)c3cc(C#N)c(Cl)cc3[nH]c2=O)c1 | inactive
COc1cc2nccc(Oc3ccc(NC(=O)NC4CC4)c(Cl)c3)c2cc1C(N)=O | 16.6 µM (active)
CN[C@@H](C)C(=O)N[C@H]1CCCC[C@H]2CC[C@@H](C(=O)N[C@@H](c3ccccc3)c3cn(CCCCc4ccc(CCCCn5cc([C@@H](NC(=O)[C@@H]6CC[C@@H]7CCCC[C@H](NC(=O)[C@H](C)NC)C(=O)N76)c6ccccc6)nn5)cc4)nn3)N2C1=O | 8.33 µM (active)
N=c1nc(N2CCCCC2)cc(N)n1O | 23.5 µM (active)
Cc1cc2c(C(C)C)c(O)c(O)c(C=O)c2c(O)c1-c1c(C)cc2c(C(C)C)c(O)c(O)c(C=O)c2c1O | 9.35 µM (active)
COc1ccccc1[C@H](c1cccc2ccccc12)[C@@](C)(C#N)C(=O)N1CCC(c2cccc(C(F)(F)F)c2)CC1 | 1.87 µM (active)

Compound | Potency
Cc1[nH]c(=O)c(C#N)cc1-c1ccncc1 | 14.8 µM (active)
CCCS(=O)(=O)Nc1ccc(F)c(C(=O)c2c[nH]c3ncc(Cl)cc23)c1F | 2.96 µM (active)
CCc1cncnc1N1CCN(Cc2nc3ccc(C(F)(F)F)cc3[nH]2)CC1 | 10.5 µM (active)
C[C@@H]1CN(Cc2ccc(F)cc2)[C@@H](C)CN1C(=O)c1cc2c(C(=O)C(=O)N(C)C)cn(C)c2cc1Cl | 20.9 µM (active)
COc1nc(-c2ccc3c(c2)OCO3)n(-c2ccc(NC(=O)CSc3ccccc3)cc2)n1 | inactive
CCc1ccc(CCOc2ccc(CC3SC(=O)NC3=O)cc2)nc1 (stereo not given) | inactive
COc1ccc([C@@H]2CC(=O)c3c(O)cc(O[C@@H]4O[C@H](CO[C@@H]5O[C@@H](C)[C@H](O)[C@@H](O)[C@@H]5O)[C@@H](O)[C@H](O)[C@@H]4O)cc3O2)cc1O | inactive
CC(C)(N)C(=O)N[C@H](COCc1ccccc1)C(=O)N1CCC2(CC1)CN(S(C)(=O)=O)c1ccccc12 | 10.5 µM (active)
CCOc1ccc(Cc2cc([C@@H]3O[C@H](CO)[C@@H](O)[C@H](O)[C@@H]3O)ccc2Cl)cc1 | inactive
CCN(c1ccccc1)c1cc(NC)[n+](C)c(C)n1 | inactive
Nc1cccc(S(=O)(=O)N2CCCN(S(=O)(=O)c3ccc4c(c3)OCCO4)CC2)c1 | inactive
CC(C[N+](C)(C)C)OC(N)=O (stereo not given) | inactive
CC(C)C[C@H](NC(=O)[C@@H](O)[C@H](N)Cc1ccccc1)C(=O)O | 20.9 µM (active)
CCOC(=O)C1=C[C@]2(CC)CCCN3CCc4c(n1c1ccccc41)[C@@H]32 | 8.33 µM (active)
Cc1c(CCOc2ccc(C(=O)O)cc2)c2cc(Cl)ccc2n1C(c1ccccc1)c1ccccc1 | inactive
CC[C@H](Nc1ncnc2nc[nH]c12)c1nc2cccc(F)c2c(=O)n1-c1ccccc1 | 13.2 µM (active)
NS(=O)(=O)c1cc2c(cc1Cl)NC=NS2(=O)=O | inactive
NC(=O)c1cnccn1 | inactive
Nc1ncnc2nc(-c3ccc(N4CCOCC4)nc3)cc(-c3cccc(Br)c3)c12 | 18.7 µM (active)
CO[C@@H]1[C@H](N(C)C(=O)c2ccccc2)C[C@H]2O[C@]1(C)n1c3ccccc3c3c4c(c5c6ccccc6n2c5c31)C(=O)NC4 | 0.132 µM (active)
